We go through 56 compounds from article PMC12670160, “A drug-repurposing screen of FDA- and EMA-approved drugs identifies two NF-κB inhibitors active against eumycetoma” (Journal of Antimicrobial Chemotherapy, 2025).

Structures are written as SMILES. Where a name gives a salt, the structure may show the parent alone. In all, about 5,300 compounds went through this assay and about 130 (2.5%) showed an effect of 50% or more. The entries come from a sample that favours strong results as a whole.

This assay concerns M. mycetomatis strain mm55. The following applies: primary screen, metabolic activity vs growth control; 96 h, 2 µM; inhibitor.
For `CC(C)[C@H](N)C(=O)OCCOCn1cnc2c(=O)[nH]c(N)nc21` [ONC0004144, valacyclovir hydrochloride], the “% viability” value worked out at 101.2%. In the case of `C/C=C1\NC(=O)[C@H]2CSSCC/C=C/[C@H](CC(=O)N[C@H](C(C)C)C(=O)N2)OC(=O)[C@H](C(C)C)NC1=O` [ONC0000722, romidepsin], the “% viability” value was determined as 49.6%. Consider `Clc1ccc(C(Cn2ccnc2)OCc2ccc(Sc3ccccc3)cc2)c(Cl)c1` (centres unmarked) [ONC0004926, fenticonazole nitrate], for which the “% viability” value is given as 131.8%. Regarding `FC(F)(F)c1ccccc1-n1ccnc1` [ONC0000025, trim], the “% viability” value stood at 101%. Regarding `CC(=O)Nc1ccccc1` [ONC0000688, acetanilide], the “% viability” value worked out at 114.7%.

For the compound `CC(C)c1ccc(C(=O)NC(=N)N)cc1S(C)(=O)=O` [ONC0004136, cariporide], the “% viability” value was 93.97%. As for `C#C[C@]1(O)CC[C@H]2[C@@H]3CCC4=CC(=NO)CC[C@@H]4[C@H]3CC[C@@]21CC` (mixture of isomers) [ONC0000953, norgestimate metabolite norelgestromin], the “% viability” value stood at 67.65%. `COC(=O)N[C@H](C(=O)N1CC2(CC2)C[C@H]1c1ncc(-c2ccc3c(c2)C(F)(F)c2cc(-c4ccc5nc([C@@H]6[C@H]7CC[C@H](C7)N6C(=O)[C@@H](NC(=O)OC)C(C)C)[nH]c5c4)ccc2-3)[nH]1)C(C)C` [ONC0001967, ledipasvir]: the “% viability” value is 73.81%.

As for `O=C(Nc1cnccc1Cl)N1CCN(Cc2ccc3c(c2)OC(F)(F)O3)CC1` [ONC0001299, jnj42165279], the “% viability” value was determined as 60.28%. For `CC[C@@]1(O)C(=O)OCc2c1cc1n(c2=O)Cc2cc3c(N)cccc3nc2-1` [ONC0005467, 9aminocamptothecin], the “% viability” value stood at 102.4%. Consider `O=c1c2ccccc2nc2n1CCc1c-2[nH]c2ccccc12` [ONC0004955, rutaecarpine rutecarpine], for which the “% viability” value stood at 80.68%. For `NC(N)=Nc1nc(CSCCC(N)=NS(N)(=O)=O)cs1` [ONC0003248, famotidine] the value was 89.34%.

As to `C/C=C(\C)C(=O)O[C@H]1[C@H](OC(C)=O)[C@@]2(CO)C(CC1(C)C)C1=CCC3[C@@]4(C)CCC(O[C@@H]5O[C@H](C(=O)O)[C@@H](O[C@@H]6O[C@H](CO)[C@@H](O)[C@H](O)[C@H]6O)[C@H](O)[C@H]5O[C@@H]5O[C@H](CO)[C@@H](O)[C@H](O)[C@H]5O)[C@](C)(CO)C4CC[C@@]3(C)[C@]1(C)C[C@H]2O` (stereo partly drawn) [ONC0002310, escin], the “% viability” value came out at 67.54%. Take `Clc1ccc(C(Cn2ccnc2)OCc2ccsc2Cl)c(Cl)c1` (centres unmarked) [Tioconazole]: the “% viability” value came to 3.335%. `COC(=O)[C@H](CCCNC(=N)N)NS(=O)(=O)c1ccc(C)cc1` [ONC0004976, tame]: the “% viability” value worked out at 63.05%.

Turning to `N[C@H](Cc1cc(I)c(Oc2ccc(O)c(I)c2)c(I)c1)C(=O)O` [ONC0003830, liothyronine], the “% viability” value was found to be 90.31%.

For `CCCCOc1ccc(C(=O)Nc2ccc(F)cc2F)cc1` [ONC0005047, vu 0357121 vu 0357121 vu 0357121], the “% viability” value amounted to 78.07%. Regarding `CC(C)(C)c1cc(C=C(C#N)C#N)cc(C(C)(C)C)c1O` [ONC0004560, tyrphostin 9 sf 6847], the “% viability” value is on record as 1.693%. For the compound `CCNCC(O)c1cccc(O)c1` (centres unmarked) [ONC0003685], the “% viability” value is 42.26%. Regarding `C[C@]12CC[C@@H]3c4ccc(O)cc4CC[C@H]3[C@@H]1CC[C@@H]2O` [ONC0000707, estradiol], the “% viability” value is 85.31%. For `C=C[C@H]1C[N@@]2CC[C@H]1C[C@H]2[C@H](O)c1ccnc2ccc(OC)cc12` [ONC0003402, quinine], the “% viability” value was determined as 78.04%. Turning to `N#Cc1cn([C@@H]2O[C@H](CO)[C@@H](O)[C@H]2O)c2ncnc(N)c12` [ONC0003230, toyocamycin], the “% viability” value was 99.22%. Regarding `NCC(=O)CCC(=O)O` [ONC0004291, aminolevulinic acid hydrochloride], the “% viability” value was 48.43%.

Take `CC(C)NCC(O)c1ccc(O)c(O)c1` (stereo not drawn) [ONC0000608, isoproterenol hydrochloride]: the “% viability” value turned out to be 81.88%.

Turning to `Cc1cnc(NC(=O)c2cc(Oc3cnc(C(=O)N(C)C)nc3)c3cc(C)oc3c2)cn1` [ONC0005563, pf04937319], the “% viability” value is listed as 103.7%. For the compound `O=c1[nH]cnc2c([C@@H]3N[C@H](CO)[C@@H](O)[C@H]3O)c[nH]c12` [ONC0001813, forodesine hydrochloride], the “% viability” value is listed as 95.12%. Consider `CCn1c(=O)n([C@H]2CCCN(c3nccc(-c4cc5ccccc5o4)n3)C2)c2ccccc21` [ONC0001458, tcf2], for which the “% viability” value was 58.53%. Take `CCCCN(CCCC)CCC(O)c1cc2c(Cl)cc(Cl)cc2c2cc(C(F)(F)F)ccc12` (centres unmarked) [ONC0003518, halofantrinehcl]: the “% viability” value was 46.17%.

As to `CCCCN(CCCC)CC(O)c1cc(Cl)cc2c1-c1ccc(Cl)cc1/C2=C/c1ccc(Cl)cc1` (centres unmarked) [ONC0000941, lumefantrine], the “% viability” value amounted to 75.53%. For `CNc1nc(-c2ccc3c(N)n[nH]c3c2)cc(N2C[C@@H](C(=O)NC3CCCCC3)CC[C@H]2C)n1` [ONC0002484, gsk2334470], the “% viability” value is recorded as 37.41%. Next, `O=c1ccc2c(OCCCCOc3ccccc3)c3ccoc3cc2o1` [ONC0000770, pap1]: 62.21%; `COc1c2ccoc2cc2oc(=O)ccc12` [ONC0003294, bergapten]: 47.96%. In the case of `COc1c2occc2cc2ccc(=O)oc12` [ONC0005318, methoxsalen], the “% viability” value amounted to 102.8%. As to `NS(=O)(=O)OC[C@@H]1C[C@@H](n2ccc3c(N[C@H]4CCc5ccccc54)ncnc32)C[C@@H]1O` [ONC0001277, pevonedistat hydrochloride], the “% viability” value is on record as 68.15%. Regarding `Cc1ccc2c(c1)c1c(n2CCc2ccc(C)nc2)CCN(C)C1.Cl.Cl` [ONC0000365, latrepirdine dimebon dihydrochloride], the “% viability” value is listed as 70.26%. Turning to `CCCCCCCCCC(=O)OCCN1CCN(CCCN2c3ccccc3Sc3ccc(C(F)(F)F)cc32)CC1` [ONC0003289, fluphenazine decanoate], the “% viability” value was 48.22%. As for `OCCN1CCN(CCCN2c3ccccc3Sc3ccc(C(F)(F)F)cc32)CC1` [ONC0003193, fluphenazine hydrochloride], the “% viability” value was determined as 105.7%. Consider `CN1CCN(CCCN2c3ccccc3Sc3ccc(C(F)(F)F)cc32)CC1` [ONC0003239, trifluoperazine hydrochloride], for which the “% viability” value was 119.8%. For `CN1CC[C@@]2(C)c3cc(O)ccc3N(C)[C@@H]12` [ONC0002771, eseroline] the value was 104.2%; for `c1ccc2c(c1)[I+]c1ccccc1-2` [ONC0002720, diphenyleneiodonium], 44.4%. `O=C1c2ccccc2C(=O)c2ccccc21` [ONC0002912, anthraquinone]: the “% viability” value amounted to 73.56%. Next, `CC(O)COC[C@H]1O[C@@H]2O[C@H]3[C@H](O)[C@@H](O)[C@@H](O[C@H]4[C@H](O)[C@@H](O)[C@@H](O[C@H]5[C@H](O)[C@@H](O)[C@@H](O[C@H]6[C@H](O)[C@@H](O)[C@@H](O[C@H]7[C@H](O)[C@@H](O)[C@@H](O[C@H]8[C@H](O)[C@@H](O)[C@@H](O[C@H]1[C@H](O)[C@H]2O)O[C@@H]8COCC(C)O)O[C@@H]7COCC(C)O)O[C@@H]6COCC(C)O)O[C@@H]5COCC(C)O)O[C@@H]4COCC(C)O)O[C@@H]3COCC(C)O` (some centres unmarked) [ONC0003826, hydroxypropylbetacyclodextrin]: 73.6%; `NCCC(=O)N[C@@H](Cc1cnc[nH]1)C(=O)O` [ONC0002788, carnosine]: 115.1%. With `CC[C@@H]1C(=O)N(C)c2cnc(Nc3ccc(C(=O)NC4CCN(C)CC4)cc3OC)nc2N1C1CCCC1` [ONC0004589, bi 2536], the “% viability” value was 63.71%.

Take `CC[C@@H]1C(=O)N(C)c2cnc(Nc3ccc(C(=O)N[C@H]4CC[C@H](N5CCN(CC6CC6)CC5)CC4)cc3OC)nc2N1C(C)C` [ONC0005061, bi6727 volasertib]: the “% viability” value is reported as 89.64%. On to `CC(C)CCN1c2nc(Nc3cc(F)c(O)c(F)c3)ncc2N(C)C(=O)C1C` (centres unmarked) [ONC0004496, bid1870], for which the “% viability” value is 46.32%.

Take `Nc1nonc1C(=NO)Nc1ccc(F)c(Cl)c1` [ONC0002386, ido5l]: the “% viability” value is given as 106.2%. For `CN1CCN(C(=O)c2nc3cc(Cl)ccc3[nH]2)CC1` [ONC0003559, jnj10191584] the value was 96.39%; for `O=C(Nc1ccc(Cl)cc1)Nc1ccc(Cl)c(Cl)c1` [ONC0003407, triclocarban], 109.1%; for `O=C(Nc1cnc(Cl)nc1)c1ccc(F)c(F)c1` [ONC0001921, ica069673], 29.87%. As for `O=C(Nc1ccc(Cl)nc1)c1ccc(Cl)cc1` [ONC0002468, ica110381], the “% viability” value is reported as 70.91%.

Regarding `CC[C@@]1(O)C(=O)OCc2c1cc1n(c2=O)Cc2c-1nc1cc(F)c(C)c3c1c2[C@@H](N)CC3.CS(=O)(=O)O` [ONC0003668, exatecan mesylate], the “% viability” value was found to be 59.4%.

Consider `C#C[C@]1(O)CCC2C3CCC4=C(CCC(=O)C4)C3CC[C@@]21C` (some centres unmarked) [ONC0000393, norethynodrel], for which the “% viability” value is on record as 78.62%. In the case of `O=C(COc1ccc(C(=O)c2ccccc2)cc1)NC1CCN(Cc2ccccc2)CC1` [ONC0000156, adiporon], the “% viability” value was determined as 92.46%. `O=C(NC1CCN(Cc2ccccc2)CC1)c1ccc(I)cc1` [ONC0003079, 4ibp]: the “% viability” value is reported as 71.08%. Consider `O=C(O)c1ccc(CN2CCC(CN[C@@H]3C[C@H]3c3ccccc3)CC2)cc1` [ONC0001137, gsk2879552], for which the “% viability” value stood at 48.21%.
